PubChem BioAssay AID602376 (Johns Hopkins Ion Channel Center, 2012)
Potency and affinity values are given separately. Records with an inconclusive call do not appear. Values without a mark were called inactive.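 How the source made its calls: active means raises choline transporter activity at one or more tested doses and gives a fitted dose-response curve; inconclusive means no clear call, values can overlap the other calls; inactive means no choline transporter activation at any dose, or no curve.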

Molecular target: High affinity choline transporter 1 (Homo sapiens) (UniProt Q9GZV3)
Test: CHT activators, dose response, cell-based, 10-point CRC, membrane potential dye (AID 602376)
Conditions: HEK293-CHT, choline-induced membrane potential dye, cells express CHT LV-AA mutant; series mostly up to 67 µM; percent activation: at the top concentration

Chain of High affinity choline transporter 1 (Homo sapiens) (Q9GZV3 whole entry, looked up): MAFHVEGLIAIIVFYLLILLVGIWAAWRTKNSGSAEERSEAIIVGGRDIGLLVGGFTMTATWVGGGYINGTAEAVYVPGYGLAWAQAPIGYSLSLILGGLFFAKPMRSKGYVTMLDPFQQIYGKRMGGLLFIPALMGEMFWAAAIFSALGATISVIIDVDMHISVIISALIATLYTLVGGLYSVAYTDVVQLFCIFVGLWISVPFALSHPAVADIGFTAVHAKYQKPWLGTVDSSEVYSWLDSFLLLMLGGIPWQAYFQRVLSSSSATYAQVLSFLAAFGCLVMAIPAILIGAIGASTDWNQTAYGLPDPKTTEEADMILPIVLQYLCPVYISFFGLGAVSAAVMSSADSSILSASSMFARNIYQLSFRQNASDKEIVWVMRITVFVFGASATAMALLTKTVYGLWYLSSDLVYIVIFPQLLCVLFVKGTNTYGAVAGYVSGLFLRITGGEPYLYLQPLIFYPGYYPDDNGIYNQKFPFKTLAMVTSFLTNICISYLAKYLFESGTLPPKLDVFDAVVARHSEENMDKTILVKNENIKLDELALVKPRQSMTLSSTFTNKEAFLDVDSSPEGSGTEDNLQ

In order of falling “percent activation” value:
1. CCCC12CN(C(=O)c3ccc([N+](=O)[O-])cc3)CC(C)(CN(C(=O)c3ccc([N+](=O)[O-])cc3)C1)C2=O  97.7%
2. O=c1c2ccccc2nc2n1C(CSCc1ccc(Cl)cc1)CS2 (stereo unspecified)  92.1%
3. COc1ccc(C(C)=O)cc1CSc1nc2ccccc2c(=O)n1-c1ccccc1C  82.6%
4. C=C1CCN(Cc2ccccc2)S(=O)(=O)c2ccccc21  80%
5. COc1cccc(C(c2nnnn2Cc2ccco2)N2CCN(c3cccc(C)c3C)CC2)c1OC (stereo unspecified)  73.6%
6. CCC(=O)N1CCN(c2ccccc2NC(=O)c2ccc([N+](=O)[O-])o2)CC1  72%
7. O=C(COc1ccccc1)NCC(c1ccco1)N1CCN(c2ccccc2)CC1 (stereo unspecified)  70.1%
8. CCOc1cc(NC(=O)c2ccco2)c(OCC)cc1NC(=O)c1ccco1  66.1%
9. O=C(Nc1cccc(Cl)c1N1CCOCC1)c1cc([N+](=O)[O-])ccc1N1CCOCC1  61.5%
10. O=C(NCC(c1ccco1)N1CCc2ccccc2C1)c1cccc(F)c1 (stereo unspecified)  61.1%
11. CC(C)(C)n1nnnc1C(c1cccnc1)N1CCN(c2cccc(C(F)(F)F)c2)CC1 (stereo unspecified)  52.4%
12. CC(Sc1ccc(Cl)cc1)C(=O)Nc1ccccc1-c1ccccc1 (stereo unspecified)  50.3%
13. CC(C)CCOC(=O)/C(=C/c1ccco1)NC(=O)/C=C/c1ccccc1  37.4%
14. O=C(NCCC1=CCCCC1)C1CCN(Cc2cnn(-c3ccccc3)c2-n2cccc2)CC1  33.6%
15. Cc1nnc(N2CCC(C(=O)N3CCCCC3)CC2)c2nn(-c3ccc(Cl)cc3)c(C)c12  24.8%
16. Cc1cc(N2CCN(Cc3cn(C)nc3-c3ccccc3F)CC2)cc(C)n1  11.6%
